From ChEMBL document CHEMBL4513216, “Probing the Open Global Health Chemical Diversity Library for Multistage-Active Starting Points for Next-Generation Antimalarials” (ACS Infect Dis, 2020)
Among all 68,000 compounds or so, about 2,700 (4%) showed an effect of 50% or more. The sample as a whole holds a higher share of strong results than the screen did.

tested on: Plasmodium berghei; experiment: Screen against P. berghei liver stage (PbLuc), transformed with Luciferase, at 2uM; type: functional, HepG2; details: tested at 2 uM

Q: With Clc1ccccc1C1(c2ccnc(C3CCCC3)n2)CCNCC1 as the molecule, how does the INHIBITION read?
A: 11.94%

Q: How did the INHIBITION turn out when Cc1nc2c(c(NC(C)C)n1)CCN(C1CCOCC1)CC2 was run?
A: 53.44%

Q: For CC(CNC(=O)c1nnn(-c2ccccc2)c1C(F)(F)F)N(C)C (configuration not stated), which INHIBITION is on record?
A: -10.14%

Q: For O=C(CN1CCCC1Cn1cccn1)NC1CCOCC1 (configuration not stated), which INHIBITION is on record?
A: 4.41%

Q: How did the INHIBITION turn out when O=S1(=O)CCC(n2nc(COc3ccccc3)nc2-c2cnccn2)C1 (configuration not stated) was run?
A: -5.42%

Q: How did the INHIBITION turn out when Cc1cnc(CN(C)C(=O)C23CNCC2CNC3)[nH]1 (configuration not stated) was run?
A: -16.03%

Q: How did the INHIBITION turn out when Cn1c(C2CC2)nc2c1CCN(CC(=O)Nc1nncs1)C2 was run?
A: 22.51%

Q: CCn1c(C2CCN(C(=O)c3ccc4sc(C)nc4c3)CC2)n[nH]c1=O was tested. Which INHIBITION did it give?
A: 26.49%

Q: Cc1cnc(NC(=O)c2ccc(C3CCCN3CC(C)C)s2)s1 (configuration not stated) was tested. Which INHIBITION did it give?
A: 24.36%

Q: For Cc1nnc([C@@H]2C[C@H]3CN(C(=O)c4c(C)noc4C)C[C@H]3O2)[nH]1, which INHIBITION is on record?
A: 38.2%

Q: With Cc1ccc(-c2ccc(C3CNCCO3)nc2)cc1 (configuration not stated) as the molecule, how does the INHIBITION read?
A: 81.51%

Q: How did the INHIBITION turn out when CC1=C(C#N)C(=O)N(C)C(=O)/C1=C\C1=Cc2ccccc2OC1 was run?
A: 53.81%

Q: With CCC(C)c1noc(C2CCN(C(=O)c3cccs3)CC2)n1 (configuration not stated) as the molecule, how does the INHIBITION read?
A: -50.86%

Q: With CNc1cc(C2CCCN2Cc2ccc(OCC(=O)O)cc2)ccn1 (configuration not stated) as the molecule, how does the INHIBITION read?
A: 29.06%

Q: How did the INHIBITION turn out when COc1ccc(C(O)CN2CC(n3nc(C)cc3C)C2)cc1 (configuration not stated) was run?
A: -1.02%

Q: For Cc1cc2c(=O)n(CCSc3cnn[nH]3)cnc2s1, which INHIBITION is on record?
A: 39.99%

Q: Cc1csc2ncc(-c3ccnc(N4CCN(C)CC4)n3)c(=O)n12 was tested. Which INHIBITION did it give?
A: -23.11%

Q: Which INHIBITION does the source give for COCCNC(=O)Nc1ccc(-c2nc(C(C)C)no2)cc1 here?
A: 58.53%

Q: Cc1ccc(Cl)cc1NC(=O)Cn1cc(C(=O)O)ccc1=O was tested. Which INHIBITION did it give?
A: 22.4%

Q: With Fc1ccc(CC2CCN(Cc3cscn3)CC2)cc1 as the molecule, how does the INHIBITION read?
A: -23.58%

Q: For CN(C)C(=O)CCN1CC(c2ccccc2)(c2ccccc2)CCC1=O, which INHIBITION is on record?
A: 64.08%

Q: Which INHIBITION does the source give for O=C1OCCN1CCNC(=O)C1(N2CCCCC2)Cc2ccccc2C1 here?
A: 51.96%

Q: For Cc1ccc(-c2ncc(C(=O)N3CCN4CCCCC4C3)c(O)n2)cc1 (configuration not stated), which INHIBITION is on record?
A: 60.9%

Q: Which INHIBITION does the source give for Cc1ncc(C(=O)NC2CCN(CCOc3ccc(Br)cc3)CC2)s1 here?
A: 60.13%

Q: For O=C(Cc1cccs1)NCC1(O)CCSC1 (configuration not stated), which INHIBITION is on record?
A: -2.22%

Q: Which INHIBITION does the source give for O=C(NCCN1CCCC1)Nc1cc(C(=O)N2CCOCC2)ccc1Cl here?
A: 19.81%

Q: Which INHIBITION does the source give for CCN(C(=O)NCCc1cccc(F)c1F)C(C)CS(C)(=O)=O (configuration not stated) here?
A: 64.2%

Q: Cc1nc(C)n(CC2CN(Cc3cccc4ccccc34)CCO2)n1 (configuration not stated) was tested. Which INHIBITION did it give?
A: -53.98%

Q: Which INHIBITION does the source give for COc1cc2[nH]c(=O)c(CN3CCCC3C)cc2c(OC)c1OC (configuration not stated) here?
A: -5.51%

Q: How did the INHIBITION turn out when Cc1nn(C)c(Oc2ccc(Cl)cc2)c1CN1CC[C@H](CO)[C@@H](O)C1 was run?
A: 43.44%

Q: With COc1cccc(CN2CCCC2c2ccc[nH]2)c1 (configuration not stated) as the molecule, how does the INHIBITION read?
A: 68.02%

Q: c1csc(-c2nc(CN3CCOC(Cn4cccn4)C3)cs2)c1 (configuration not stated) was tested. Which INHIBITION did it give?
A: 45.83%

Q: How did the INHIBITION turn out when Cc1cc(C)n(C2CCCN(C(=O)Cc3cn4ccsc4n3)C2)n1 (configuration not stated) was run?
A: 20.57%

Q: How did the INHIBITION turn out when Cn1ccnc1-c1nc(N2CCCCC2)ncc1-c1ccccc1F was run?
A: -29.24%

Q: O=C1OC2(CCN(C3CCCOC3)CC2)CN1CCc1ccccc1 (configuration not stated) was tested. Which INHIBITION did it give?
A: -1.27%

Q: For CCOc1ccc(C(=O)Nc2c(C)nc3ccc(Cl)cn3c2=O)cc1, which INHIBITION is on record?
A: 27%

Q: CCCc1nnsc1C(=O)N1CCN(CC(C)O)CC1 (configuration not stated) was tested. Which INHIBITION did it give?
A: -47.97%

Q: C[C@@H]1CN(C(=O)CCc2nncn2C)C[C@@]1(O)C1CCC1 was tested. Which INHIBITION did it give?
A: 52.08%

Q: Which INHIBITION does the source give for CCn1cnnc1CNC(=O)N(C)Cc1ccc2c(c1)OCCO2 here?
A: -16.42%

Q: How did the INHIBITION turn out when CN(CC(=O)NCCC#N)C(c1ccccc1)c1ccc(F)cc1 (configuration not stated) was run?
A: 13.11%

Q: How did the INHIBITION turn out when COCCOc1ccc(NC(=O)N2CCOC(C(N)=O)C2)cc1F (configuration not stated) was run?
A: 29.89%

Q: O=C(O)COCC(=O)NC1CC2(CCCCC2)Oc2ccccc21 (configuration not stated) was tested. Which INHIBITION did it give?
A: 13.22%

Q: How did the INHIBITION turn out when O=C([C@H]1C[C@@H]2CCN(c3cccc(F)c3)C[C@H]2O1)N1CCCC1 was run?
A: 39.51%

Q: Which INHIBITION does the source give for Cc1ccnn1CC(=O)N(C)Cc1cnn(-c2ccccc2)c1 here?
A: 60.67%

Q: How did the INHIBITION turn out when COc1ccc(F)cc1CN(CC(N)=O)C(C)C was run?
A: -21.69%

Q: For CCc1nc(-c2ccc(NC(=O)N3CCCC3)cc2)no1, which INHIBITION is on record?
A: -75.24%

Q: Which INHIBITION does the source give for Cc1nn(C)c(N(C)C)c1CNCc1ccccc1Cn1cccn1 here?
A: -40.27%

Q: Which INHIBITION does the source give for CC(C)n1cnc2c(-c3cccnc3)nc(C3CCNCC3)cc21 here?
A: -17.24%

Q: With CCCc1nnsc1C(=O)NCC1CCN(S(C)(=O)=O)CC1 as the molecule, how does the INHIBITION read?
A: -4.49%

Q: With O=C(Cn1cnnn1)NCC1(O)CCCc2ccccc21 (configuration not stated) as the molecule, how does the INHIBITION read?
A: -4.62%

Q: With N#CCCCOc1cccnc1NC(=O)CCC1CCCC1 as the molecule, how does the INHIBITION read?
A: -54.22%

Q: How did the INHIBITION turn out when CCOCc1ccccc1NC(=O)NCC(c1cnn(C)c1)N(C)C (configuration not stated) was run?
A: 18.54%

Q: With c1ccc(CN2CCc3ncnc(C4CC4)c3CC2)cc1 as the molecule, how does the INHIBITION read?
A: 14.13%

Q: COC(=O)[C@H]1C[C@@H](O)CCN1S(=O)(=O)c1cc(Cl)ccc1OC was tested. Which INHIBITION did it give?
A: 55.18%

Q: CSCC(CCO)NC(=O)Nc1ccc(Br)cc1 (configuration not stated) was tested. Which INHIBITION did it give?
A: -39.48%

Q: For Cc1ccc2[nH]c(CN(C)c3cc(CCN)nc(C)n3)nc2c1, which INHIBITION is on record?
A: -56.42%

Q: Cc1ccc(CN2CCC[C@@H]3CN(C(=O)c4ccco4)C[C@@H]32)o1 was tested. Which INHIBITION did it give?
A: 50.17%

Q: How did the INHIBITION turn out when CC(=O)N1CCC(c2nc3ccc(-c4ccnn4C)cn3n2)CC1 was run?
A: 25.31%

Q: Which INHIBITION does the source give for COCCC1COC2(CCN(C(=O)C3CCC3)CC2)C1 (configuration not stated) here?
A: -18.7%

Q: Which INHIBITION does the source give for N#Cc1ccc(F)c(CNc2ccc(F)cc2OCCO)c1 here?
A: -17.04%

Q: For COc1ccc(N(C)C(=O)C2CN(C)CCO2)cc1F (configuration not stated), which INHIBITION is on record?
A: 71.05%

Q: With C=C(C)CN1CCC(NC(=O)c2scnc2C)CC1 as the molecule, how does the INHIBITION read?
A: -7.13%

Q: Which INHIBITION does the source give for CC1CN(Cc2nc(Cc3ccccc3F)no2)CCN1C (configuration not stated) here?
A: 17.25%

Q: With COc1ccc2c(C)c(C(=O)NC3CCN(S(C)(=O)=O)CC3)oc2c1 as the molecule, how does the INHIBITION read?
A: 11.9%

Q: With Cc1cc(CN2C[C@@H]3CC[C@H]2CN(C2Cc4ccccc4C2)C3)on1 as the molecule, how does the INHIBITION read?
A: 17.28%

Q: Which INHIBITION does the source give for Fc1ccc2nc([C@H]3CCNC3)[nH]c2c1 here?
A: -11.34%

Q: How did the INHIBITION turn out when O=C(Nc1ccccn1)N(CCO)Cc1ccsc1 was run?
A: 58.49%
